About 760 (69%) of roughly 1,100 compounds were called active. How the calls were made is not given here. So high a share suggests a set chosen from earlier hits. Some of the results follow.
Test: M. tuberculosis growth inhibition, HTS (AID 1259417);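 further: bacteria grown with compound for 5 days at 37 °C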
Conditions: stronger effect = higher value, concentration not given here
[1] = M. tuberculosis DsRed fluorescence growth inhibition
[2] = M. tuberculosis growth inhibition

Structure (SMILES)	inhibition [1]	inhibition [2]
CC1CCN(c2ccc(NC(=O)c3ccc([N+](=O)[O-])o3)cc2)CC1	98.8% (active)	98.7%
O=C1N(c2ccc3c(c2)OCCO3)C(c2ccccc2)C1(F)F (configuration not stated)	36.5% (active)	75.8%
CCCC(=O)N1CCN(c2ccc(NC(=O)c3ccc(-c4ccc(Cl)cc4)o3)cc2Cl)CC1	0.329% (inactive)	-21.3%
Cc1ccc(Nc2ccccc2N)cc1	99.5% (active)	99.1%
CCCCOc1ccc(S(=O)(=O)Nc2ccc(I)cc2)cc1	-1.45% (inactive)	17.1%
COc1cc(C(=O)Nc2sc3c(c2C(=O)NCC2CCCO2)CCC3)cc(OC)c1OC (configuration not stated)	-3.52% (inactive)	-31.7%
Cc1ccc(-c2csc(-c3ccncc3)n2)cc1C	86.8% (active)	97.1%
Cc1cc(C)c2[nH]c3ccccc3c2n1	100% (active)	101%
O=C(Nc1nnc(-c2ccc(Cl)cc2)o1)c1ccc(Br)cc1	94.3% (active)	95.3%
O=C(Nc1ccc(Cl)cc1C(F)(F)F)c1ccc([N+](=O)[O-])o1	60.7% (active)	58.1%
CCCCn1c(O)c(/C=C2\C=CC=N2)c(=O)[nH]c1=O	58.2% (active)	89.6%
CCOC(=O)c1cnc2ccc(OC)cc2c1Nc1ccc2c(c1)OCCO2	36.6% (active)	24%
C=CCOC(=O)COc1ccc2cc(-c3ccc(OC)cc3)c(=O)oc2c1	97.2% (active)	98.4%
O=c1c2cc(Cl)ccc2oc2nc3n(c(=O)c12)CCCS3	99.1% (active)	98.2%
CCOC(=O)c1ccc(NC(=O)CSc2nnc(-c3ccc(OC)cc3)o2)cc1	18.2% (active)	56.7%
Cc1cc2ncn(Cc3ccc(C(C)C)cc3)c2cc1C	90.4% (active)	98.3%
COc1ccc(C(=O)Nc2nnc(C3=COCCO3)o2)cc1	-1.74% (inactive)	-16.2%
Cc1cc(C)c2sc(N3CCCC3)nc2c1	100% (active)	99.8%
Cc1cc(=O)[nH]c(-n2nc(C)cc2C)n1	91.4% (active)	94.9%
CCOC(=O)C(Oc1ccc2oc(C)c(C(=O)OC)c2c1)c1ccccc1 (configuration not stated)	-0.568% (inactive)	-19.6%
CC1(C)CC(=O)C2=C(C1)OC(N)=C([N+](=O)[O-])C2c1ccc(C#N)s1 (configuration not stated)	10.4% (active)	32.4%
O=C(Nc1nnc(-c2ccc3c(c2)CCCC3)o1)c1ccccc1Br	2.76% (inactive)	-9.29%

Structure (SMILES)	inhibition [1]	inhibition [2]
Cc1ccc(Nc2nnc(SCC(=O)Nc3cccnc3Cl)s2)cc1C	3.89% (inactive)	-3.4%
O=C(Nc1nnc(-c2cc(Cl)ccc2Cl)o1)c1cccs1	83.8% (active)	82.4%
Cc1nc(SCc2csc(C)n2)c2c3c(sc2n1)CCCC3	13.5% (inactive)	-7.63%
CCC(OC(C)=O)c1ccc(OC(C)=O)c(OC)c1 (configuration not stated)	99.1% (active)	90.6%
c1ccc(CCN(Cc2ccccc2)C2CCN(Cc3c[nH]c4ccccc34)CC2)cc1	2.96% (inactive)	-21.5%
N#Cc1ccc(C(=O)Nc2nnc(-c3ccc4c(c3)CCCC4)o2)cc1	83.6% (active)	91.1%
Cc1ccc(C)c(-c2nnc(NC(=O)c3ccc([N+](=O)[O-])o3)o2)c1	12.4% (inactive)	1.93%
COC(=O)C(C)Oc1ccc2cc(-c3ccc(OC)cc3)c(=O)oc2c1 (configuration not stated)	66.3% (active)	96.3%
[O-][n+]1onc2c3cc(-c4ccccc4)nnc3ccc21	80.6% (active)	96.7%
CCOC(=O)COc1c(Cl)cc(C=C(C#N)c2nc3ccc(OC)cc3[nH]2)cc1Cl	45.4% (active)	50.3%
Clc1ccc(COc2ccc3ccccc3c2CNCc2cccnc2)c(Cl)c1	73.9% (active)	65.8%
CCOC(=O)C(C)Oc1ccc2c(-c3ccc(OC)cc3)cc(=O)oc2c1 (configuration not stated)	56.3% (active)	89%
Cc1ccccc1C(=O)Nc1nnc(-c2ccco2)o1	47.6% (active)	71.5%
O=Cc1ccc2oc3nc4n(c(=O)c3c(=O)c2c1)CCCS4	96.9% (active)	95.6%
CCc1nc2ccccc2n1CC(O)COc1ccc(I)cc1 (configuration not stated)	99.5% (active)	100%
O=C(CSc1nnc(-c2ccccc2Br)o1)N1CCc2ccccc2C1	24.1% (active)	31.3%
O=C(Nc1ccc2c(c1)CCC2)c1ccc(Br)s1	25.5% (inactive)	10.7%
COC(=O)c1ccc(COC(=O)c2ccccc2Cl)cc1	0.593% (inactive)	15.3%
NC(=O)c1c(NC(=O)c2c(F)c(F)c(F)c(F)c2F)sc2c1CCC2	98.9% (active)	95.4%
CCOC(=O)c1c(-c2ccc(C)o2)csc1NC(=S)NC(=O)N(C)C	2.65% (inactive)	-1.32%
N#Cc1ccc(NC(=O)CSc2ccc(Cl)cc2)cc1	10.6% (active)	56.7%
CCC(C(=O)Nc1ccc(CC(=O)OC)cc1)c1ccccc1 (configuration not stated)	70.5% (active)	93.3%

Structure (SMILES)	inhibition [1]	inhibition [2]
Cc1cc(OCCCn2ccnc2)ccc1Cl	98.9% (active)	99.6%
Cn1nc([N+](=O)[O-])nc1Oc1ccc(C(C)(C)C)cc1	96.8% (active)	94.8%
O=C(OCC#CCSc1nc2ccccc2o1)c1ccco1	59.9% (active)	68.2%
CCSc1ccc(CC(=O)Nc2nnc(-c3ccc4c(c3)OCCO4)o2)cc1	2.15% (inactive)	7.09%
COc1ccccc1NC(=O)CSc1nc2cc3ccccc3cc2[nH]1	-0.285% (inactive)	-21.7%
COc1ccc(NC(=O)C(Cc2c[nH]c3ccccc23)NC(C)=O)cc1 (configuration not stated)	93.6% (active)	90.1%
CC(=O)c1ccc(NC(=O)NC(C)C23CC4CC(CC(C4)C2)C3)cc1 (configuration not stated)	98.3% (active)	94.8%
Cc1cc(C)c2c(c1)c(-c1ccccc1)c(-c1ccccc1)n2CC(O)CN1CCN(CCO)CC1 (configuration not stated)	48.4% (active)	39.3%
CC(C)(C)n1cnc2cc(NC(=O)c3ccc(Cl)cc3)ccc21	19.9% (inactive)	28.4%
CCn1c(COc2cccc3ccccc23)nnc1SCC(=O)OC1CCCCC1	42.4% (active)	80.7%
O=C(c1ccc(Cl)cc1)c1ccc(CSc2nnc(-c3ccccc3)o2)o1	97.4% (active)	96.9%
CCOc1ccc2c(c1)OC(=Cc1cccc(OCC(=O)OC)c1)C2=O	10% (active)	50.5%
COC(=O)c1ccc(NC(=O)CSc2nc(-c3cccc(C)c3)ns2)cc1	15.3% (active)	38.3%
Cc1ccccc1C(=O)Nc1nnc(-c2ccc(F)cc2)o1	75.4% (active)	84.5%
CCOC(=O)c1c(NC(=O)c2c(F)c(F)c(F)c(F)c2F)sc(C(N)=O)c1C	98.6% (active)	99.4%
Cc1ccc(C)c(-c2nnc(NC(=O)c3cc(Cl)sc3Cl)o2)c1	99.2% (active)	96.3%
COC(=O)C(C)Oc1ccc2c(=O)c(-c3ccc(Br)cc3)c(C)oc2c1 (configuration not stated)	32.6% (active)	92.3%
CCc1c(C)sc(NC(=O)c2c(F)c(F)c(F)c(F)c2F)c1C(=O)OC(C)C	98.2% (active)	95.8%
CC1=NN(C(=S)Cc2ccccc2)C(C)(O)C1 (configuration not stated)	5.87% (inactive)	14.6%
Cc1cc(NC(=O)CSc2nnc(Cc3ccccc3)o2)no1	-2.93% (inactive)	6.89%
O=C(Nc1nc2c(Cl)cccc2s1)c1ccc([N+](=O)[O-])o1	-3.76% (inactive)	28.2%
COC(=O)c1c(-c2ccccc2)csc1NC(=O)c1cc(OC)cc(OC)c1	4.19% (inactive)	-6.55%

Structure (SMILES)	inhibition [1]	inhibition [2]
COC(=O)CSc1nnc(NC(=O)c2ccc(C(C)(C)C)cc2)s1	99.1% (active)	98.3%
Cn1c(NC(=S)Nc2ccccc2)nc2ccccc21	21.4% (active)	48.5%
CCCn1nnc(NC(=O)COc2ccc(C3CCCCC3)cc2)n1	26.3% (active)	72.9%
CN(C)c1ccc(NC(=O)c2ccncc2)cc1	98% (active)	100%
COc1cccc(Nc2nc(-c3ccccn3)cs2)c1	93.6% (active)	93.4%
O=C(Nc1nnc(C2CCCCC2)s1)c1sc2ccccc2c1Cl	0.622% (inactive)	-19.5%
O=C(NCCN1CCOCC1)c1ccc([N+](=O)[O-])cc1[N+](=O)[O-]	98.1% (active)	94.6%
Cc1nn(Cc2ccccc2Cl)c2sc(C(=O)NCc3ccc4c(c3)OCO4)cc12	-3.53% (inactive)	-15.9%
COc1ccccc1C(=O)Nc1nnc(-c2cc(C)ccc2C)o1	-3.37% (inactive)	-7.24%
CC(C)(C)c1cc(Cl)ccc1OCCCCn1ccnc1	99.7% (active)	99.7%
O=C(c1cccc([N+](=O)[O-])c1)N1N=C(c2ccc(Br)cc2)CC1(O)C(F)(F)F (configuration not stated)	5.59% (inactive)	21%
CC(C)(C)C(=O)NC(=S)NNC(=O)C(c1ccccc1)c1ccccc1	44.9% (active)	30.8%
C=CCNc1nnc(Sc2ncccc2[N+](=O)[O-])s1	97.9% (active)	98.2%
O=C(NCCc1ccc(F)cc1)NC12CC3CC(CC(C3)C1)C2	100% (active)	96.2%
CC(C)(C)c1cc(Cl)ccc1OCCn1ccnc1	90.4% (active)	95%
CC1=NN(C(=O)c2cccc(Cl)c2)C(O)(c2ccc(Cl)cc2)C1 (configuration not stated)	13.7% (active)	42.4%
CCCCc1cc(=O)oc2cc(OCC(=O)OCc3ccccc3)c(Cl)cc12	33.1% (active)	73.7%
Cc1ccc(Nc2ccc(-n3ccnc3)nn2)cc1Cl	42% (active)	27.3%
O=C(NCc1nnc2c3ccccc3c(-c3ccccc3)nn12)c1ccc(Cl)cc1	15.3% (inactive)	-15.9%
O=C(Nc1nnc(-c2ccccc2)o1)c1ccco1	20.9% (active)	32.7%
